Mtb hypoxia inh: inhibitors of hypoxia-regulated fluorescent reporter in Mycobacterium tuberculosis; M. tuberculosis hypoxia-regulated fluorescent reporter, fluorescence; fluorescence inhibition, % (no concentration beside the values); 0.1% of 300,000 active; AID 1159583; in the data active = fluorescence inhibition mostly above about 23%, no sharp cut-off; inactive = mostly below about 17%
Sa ugtP lethal: compounds lethal to S. aureus RN4220 ugtP deletion mutant; OD600 growth, 16 h; growth inhibition, % (test concentration not listed); 0.54% of 330,000 active; in the data active = growth inhibition above about 68%;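 note: plate controls were untreated wells for no effect and antibiotic for full effect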
Mtb betalactam: beta-lactam sensitization of Mtb H37Rv. M. tuberculosis H37Rv growth with meropenem, percent inhibition. inhibition, % at 25 µM. 0.27% of 330,000 active; call rule not given here;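 note: growth measured after seven days incubation then overnight dye step; 0% = bacteria only wells and 100% = bacteria with antibiotic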
Sa RN4220 lethal: S. aureus RN4220 growth inhibition. OD600, 16 h. inhibition, % (test concentration not listed). 0.33% of 330,000 active; in the data active = inhibition above about 85%;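 note: plate controls were untreated cells for no effect and reference antibiotic for full effect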
Rv3671c inh: Rv3671c (M. tuberculosis) protease inhibition | P9WHR9 | inhibition, % at 5.96 µM | AID 2606 | 0.048% of 320,000 active; in the data active = inhibition above about 38%;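 note: extracellular domain of Rv3671c used as enzyme; 0% = enzyme with DMSO and 100% = no enzyme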
Target sequence (P9WHR9 whole entry, looked up, the tested form may be a part): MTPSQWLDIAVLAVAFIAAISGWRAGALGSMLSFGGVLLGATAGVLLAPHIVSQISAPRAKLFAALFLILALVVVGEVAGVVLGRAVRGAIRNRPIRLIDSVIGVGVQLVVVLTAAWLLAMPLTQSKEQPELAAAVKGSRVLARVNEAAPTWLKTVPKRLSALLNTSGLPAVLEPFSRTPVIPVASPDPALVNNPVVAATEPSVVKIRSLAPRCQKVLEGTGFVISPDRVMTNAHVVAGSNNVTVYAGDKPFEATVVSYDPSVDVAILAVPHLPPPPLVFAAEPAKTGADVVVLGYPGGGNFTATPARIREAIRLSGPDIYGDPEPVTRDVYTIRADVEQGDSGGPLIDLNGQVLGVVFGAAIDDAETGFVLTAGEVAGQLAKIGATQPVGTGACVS
Mtb UGM inh: inhibitors of M. tuberculosis UDP-galactopyranose mutase. P9WIQ1. purified UGM, fluorescence polarization probe displacement. inhibition, % at 10 µM. 0.06% of 320,000 active. AID 504406; in the data active = inhibition above about 10%, passing the limit was not always enough
Starred values were filed as active, the others as inactive; x = no result given. In the library only some 0.68% were active in any assay of this set; here they are far more common.

SMILES	Mtb hypoxia inh	Sa ugtP lethal	Mtb betalactam	Sa RN4220 lethal	Rv3671c inh	Mtb UGM inh
O=C(NC(=S)NNC(=O)c1ccc(Cl)cc1Cl)c1cccnc1	-10	-10	94	21	-11	x
Cc1cc(NN=Cc2ccccc2O)c2ccccc2n1	72*	-15	x	-3	x	x
C#CCOCCOCCOCCNc1nc(N2CCN(C(=O)C(CCCCN)n3cc(C(N)CC(C)C)nn3)CC2)nc(N2CCN(C(=O)C(Cc3cc4ccccc4[nH]3)n3cc(C(N)Cc4ccc(O)cc4)nn3)CC2)n1 (stereo not given)	12	0	x	3	x	x
Cc1[nH]n(-c2ccccc2)c(=O)c1C=NNc1nncc(-c2ccccc2)n1	-9	98*	x	96*	x	x
O=C(NC(Nc1nc2ccc([N+](=O)[O-])cc2s1)(C(F)(F)F)C(F)(F)F)c1ccccc1Cl	25	99*	99	100*	-13	2
Cc1cccc(C(=O)NNC2=C(C(=O)C(F)(F)F)CCC2)c1O	2	98*	94	99*	-2	-2
Nc1ccc2c3c(cccc13)-c1ccccc1-2	-6	85*	x	71	x	x
O=C(OCCN1C(=O)c2cccc3c(N4CCOCC4)ccc(c23)C1=O)c1ccccc1Cl	3	-9	-1	27	-42	22*
O=C(NCCO)c1cc2ccccc2cc1O	3	24	-2	7	-4	2
CCN1/C(=C/C=C/C=C/c2sc3ccccc3[n+]2CC)Sc2ccccc21	x	x	99	x	-298	-5
COC(=O)[C@]1(Cc2ccccc2)NC(c2ccc(-c3ccccc3)cc2)C2C(=O)N(C)C(=O)C21 (stereo not given in full)	4	-1	x	-1	x	x
Cc1cc2c(cc1S(=O)(=O)Nc1ccc(OC(F)(F)F)cc1)OCC(=O)N2	13	92*	0	-8	-32	2
O=C(Cn1nc(CNc2ccc(Cl)cc2)[n+]2c1CCCCC2)c1ccc(Br)cc1	x	98*	95	89*	-15	x
CN(Cc1ccccc1)C(=O)COC(=O)c1cc([N+](=O)[O-])ccc1N1CCOCC1	12	5	2	3	10	-2
O=C(NCCF)C1CC1C(NP(=O)(c1ccccc1)c1ccccc1)c1ccccc1 (stereo not given)	2	-11	x	2	x	x
COC(=O)c1ccc(-n2c(C)ccc2-c2ccccc2)cc1	11	97*	92	0	0	-2
O=[N+]([O-])c1cnc(Sc2ccncn2)s1	11	100*	71	81	-1	1
O=C(NC(=S)Nc1ccc(Oc2ccc(Cl)cc2)cc1)c1ccccc1	x	86*	73	-15	-17	0
O=C1C2C(C(=O)N1N=Cc1cc([N+](=O)[O-])c(O)cc1O)C1C=CC2C12CC2 (stereo not given)	4	-2	x	11	x	x
CN(Cc1ccccc1F)C(=O)c1ccc(Oc2ccccc2)cc1	6	91*	4	78	-1	-1
Cc1ccc(S(=O)(=O)Oc2ccc(C=C(NC(=O)c3ccccc3)C(=O)Nc3ccccc3)cc2)cc1	9	-9	x	4	x	x
CNCCNCC(Cc1cccc2ccccc12)NCCc1ccccc1 (stereo not given)	7	3	x	0	x	x
CNCC(NCC(NCCCc1ccccc1)c1ccccc1)C(C)O (stereo not given)	6	-1	x	7	x	x
O=C(CCl)N(c1ccc(Cl)cc1)c1c[nH]c2ccccc12	36*	97*	99	90*	4	0
COc1ccc(N=Cc2c(O)n(-c3cccc(C)n3)c(=O)c3ccccc23)c(OC)c1	-4	3	6	2	3	20*
SMILES	Mtb hypoxia inh	Sa ugtP lethal	Mtb betalactam	Sa RN4220 lethal	Rv3671c inh	Mtb UGM inh
O=C(N[C@H](CO)[C@H](O)c1ccc([N+](=O)[O-])cc1)C(Cl)Cl	x	98*	97	98*	0	0
O=C(c1nnsc1S(=O)(=O)c1ccc(Cl)cc1)N1CCOCC1	23	19	x	10	x	x
CC(=O)CC1c2cc(F)ccc2S(=O)(=O)N1c1ccc(N(C)C)cc1 (stereo not given)	-3	-2	x	-2	x	x
CCN1CCN(Cc2ccc(NC(=O)c3cc(NC(=O)C(=O)c4c[nH]c5ccccc45)cc(OC)c3)cc2C(F)(F)F)CC1	-2	22	100	58	-155	1
COc1nc(NCCc2ccc(OC)c(OC)c2)nc(OC)n1	x	-11	-2	0	-2	-1
O=C(C[n+]1cc(-c2ccc(Cl)cc2)n2c1CCC2)N1c2ccccc2Sc2ccccc21	1	-14	99	11	-2	3
CCOC1OC(C(N)=O)=CC(c2ccc3c(c2)OCO3)C1CCCO (stereo not given)	3	-2	x	3	x	x
C=C1CCN(C(CC(C)C)C(=O)NCc2ccco2)S(=O)(=O)c2ccccc21 (stereo not given)	16	-1	x	7	x	x
O=C(Nc1ccccc1F)C(=Cc1sc(N2CCOCC2)nc1-c1ccccc1)C(=O)Nc1ccccc1F	-4	-2	-4	5	-1	12*
